High-throughput results from PubChem.
DRD3 antagonist: antagonists of human D3 dopamine receptor. P35462. D3R cells, DiscoveRx beta-arrestin luminescence, antagonist mode; active compounds read low. max response, negative = inhibition, %. 2.5% of 360,000 active. AID 652054; in the data active = max response below about -50%; inconclusive = no clear call, values can overlap the other calls; note: % is set by controls: 0 for no effect and ±100 for the full control effect
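Cells expressing the human receptor were seeded at 1500 cells/well, incubated overnight at 37 degrees C in 5% CO2, then exposed to library compounds with dopamine controls for 90 minutes at 37 degrees C before luminescent detection.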
ClpP mod: qHTS Assay for Activators of ClpP. purified B. subtilis ClpP, FRET peptide cleavage, 20 min. Potency, µM (highest dose often 57.5 µM), for the others: at the highest dose activity change, negative = active. 1.9% of 340,000 active. AID 651965, 2013; active = well fitted falling curve with a large enough effect; inconclusive = small, poorly fitted or top-dose-only effect; inactive = no such curve, though single readings can be large or run the other way; note: potency is the fitted concentration of half-maximal effect; the source files actives as falling curves though it sought activators and does not explain the sign; nearly all actives have a fitted effect of over 65% in size
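Buffer: 100 mM Tris/HCl pH8, 100 mM KCl, 0.05% low protease BSA, 2.5% glycerol, 0.01% Tween-20. ClpP 10 microg/mL final; 20 min RT; delta FRET normalized to ADEP and DMSO controls.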
D3 ag: agonists of human D3 dopamine receptor; D3R DiscoveRx beta-arrestin cells, luminescence, 90 min; max activation, %; 0.58% of 410,000 active; in the data active = max activation above about 30%; note: 0% is about no effect
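Agonist-mode cell screen: cells plated at 1500/well and incubated overnight at 37 °C, then exposed to library compounds for 90 min at 37 °C. Detection reagent was added for 30–60 min at room temperature, and luminescence was read.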
TDP1 cell noCPT: qHTS for Inhibitors of human tyrosyl-DNA phosphodiesterase 1 (TDP1): qHTS in cells in absence of CPT; DT40 Tdp1-/- hTDP1 cells, no CPT, ATP luminescence, 48 h; Potency, µM (highest dose often 46.2 µM), for the others: at the top dose activity change, negative = growth inhibition, actives largely listed as inhibitors; 15% of 420,000 active; AID 686978, 2013; note: potency is the fitted concentration of half-maximal effect; % is set by controls: 0 for no effect and ±100 for the full control effect; nearly all actives have a fitted effect of over 55% in size
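Seeded 400 DT40-hTDP1 cells/well (vehicle DMSO, no 20 nM CPT); pinned compounds; ≥48 hr at 37 °C; CellTiter-Glo luminescence as viability measure.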
TDP1 cell CPT: growth inhibition of DT40 Tdp1-/-;hTDP1 cells with camptothecin (screen for TDP1 inhibitors); Potency, µM (highest dose often 46.2 µM), inactives show at the highest dose activity change, negative = growth inhibition, hits mostly inhibitors; AID 686979; chicken DT40 Tdp1-/-;hTDP1 cells + 20 nM CPT, ATP luminescence, 48 h; 12% of 420,000 active; note: potency is the fitted concentration of half-maximal effect; % is set by controls: 0 for no effect and ±100 for the full control effect; nearly all actives have a fitted effect of over 55% in size
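Chicken DT40 Tdp1-/- cells stably complemented with human TDP1 were seeded at 400 cells/well in medium containing 20 nM camptothecin, exposed to pin-transferred compounds, and grown at 37 °C for at least 48 hr. Viability was read as ATP luminescence.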
IL-1B inflam inh: blocks inflammasome-driven IL-1 beta release; THP-1 LPS/ATP IL-1B secretion, AlphaLISA, 16 h; active compounds read low; activity change, % at 57.5 µM; 4.7% of 360,000 active; AID 743279; in the data active = activity change below about -50%; inconclusive = mostly about -30% to -49%; note: % is set by controls: 0 for no effect and ±100 for the full control effect
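Secreted IL-1B measured by AlphaLISA bead assay after 16 h compound exposure of THP-1 cells; compounds (final up to 57.5 uM) added 1 h before LPS (250 ng/mL) and ATP (1.25 mM) stimulation; lower signal means less secretion.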
* hit, by the source's call; ? = inconclusive; . = not tested or not shown; [ ] = dose if it differs, or a comment. An excerpt weighted towards active compounds, which were near 21% of everything screened. Unless noted, calls come from the whole dose curve; as a rule, active = well fitted inhibition curve with a large enough effect; inconclusive = small, poorly fitted or top-dose-only effect; inactive = flat fitted curve, though single readings scatter.

SMILES | DRD3 antagonist | ClpP mod | D3 ag | TDP1 cell noCPT | TDP1 cell CPT | IL-1B inflam inh
Cc1nc([N+](=O)[O-])c(C(=O)OCc2ccc(C#N)cc2)n1C | -19 | . | -11 | 0% | -3% | -8
O=C(c1ccco1)N1CCN(c2nc3c(F)cc(F)cc3s2)CC1 | . | -5% | 5 | ? | ? | .
CC(C)Oc1ccc(CN2CCCC(CO)(Cc3ccc(F)cc3)C2)cc1 (configuration not stated) | ? | . | -24 | ? | ? | -72*
Cc1ccc(NC(=O)CCN2CCC(C)CC2)cc1 | -62* | . | -22 | 1% | -17% | 16
CC(C)n1c(C(F)(F)F)nc2cc(C(=O)N3CCCCC3)ccc21 | -6 | 0% | -2 | -8% | 2% | 21
Cc1cc(C)cc(-n2c(C)nc3cc(C(=O)NCc4ccccc4Cl)ccc32)c1 | . | 1% | -9 | ? | 2% | .
COc1ccc(OCCOC(=O)C(C)NS(=O)(=O)c2ccc(NC(C)=O)cc2)cc1 (configuration not stated) | -8 | -2% | -2 | ? | -15% | -77*
CCOc1cc(N2CCOCC2)c(OCC)cc1NC(=O)CSc1ccccc1C(=O)O | -6 | -2% | -3 | -19% | ? | 11
COc1ccc(CNC(=O)C2CCN(c3nc4ccc(C)cc4[nH]3)CC2)cc1 | . | -2% | -1 | 10µM* | ? | .
CCOC(=O)n1c(=O)n(Cc2ccc(OC)cc2)c2ccccc21 | 17 | 0% | 4 | 16µM* | ? | 19
Cn1nc(C(=O)NCCCN2CCCCC2)c2c1-c1ccccc1SC2 | -7 | 0% | -16 | ? | ? | -9
Cc1ccc(NC(=O)Cn2ncn3c(cc4ccccc43)c2=O)cc1C | . | ? | -11 | ? | ? | .
CSCCNC(=O)c1ccc2nc(C3CCCCC3)oc2c1 | 2 | -2% | -15 | -11% | -19% | -17
Cc1cc(C)n(-c2cccc(C(=O)NCC3Cc4cccc(-c5cccnc5)c4O3)c2)n1 (configuration not stated) | . | . | . | 15µM* | ? | .
COc1ccc(-c2cc(C(F)(F)F)nc(N3CCOCC3)n2)cc1OC | 5 | -14% | 2 | 10µM* | ? | -19
COc1ccc(C(=O)Nc2cccc(C)n2)cc1S(=O)(=O)N1CCCc2ccccc21 | 5 | . | 5 | 16µM* | ? | ?
Cc1ccc(C)c(-n2c(-c3ccco3)n[nH]c2=S)c1 | -22 | -1% | -8 | -15% | 9% | 10
O=C(NCc1ccc(F)cc1)C1CCCN(c2nc3ccsc3c(=O)s2)C1 (configuration not stated) | ? | -2% | 0 | -14% | -8% | 1
CCc1ccc(S(=O)(=O)Nc2ccc(-c3ccc4nnc(C)n4n3)cc2)s1 | 16 | -2% | 0 | ? | ? | 48
CCNc1ncc2nc(C)c(=O)n(Cc3ccc(F)cc3)c2n1 | . | . | . | -5% | 1% | .
O=S1(=O)N=C(N/N=C/C=C/c2ccccc2)c2ccccc21 | -17 | -4% | -5 | 5.8µM* | ? | -4
COC(=O)c1ccc(CN2C[C@H](Sc3ccccn3)C[C@H]2C(=O)N(C)C)cc1 | . | . | . | -19% | -9%[9.04 µM] | .
COc1ccccc1C(=O)Nc1ccc(C(=O)N2CCCCC2)cc1 | 5 | -2% | 7 | -3% | 5% | -28
CCOc1ccccc1/C=N\Nc1cnn(Cc2ccccc2)c(=O)c1Cl | 30 | . | 4 | ? | 23µM* | ?
COc1ccccc1OCC(=O)Nc1cc(S(=O)(=O)N2CCCCC2)ccc1N1CCCCC1 | -25 | 1% | -5 | 23µM* | 23µM* | -1
SMILES | DRD3 antagonist | ClpP mod | D3 ag | TDP1 cell noCPT | TDP1 cell CPT | IL-1B inflam inh
CCN(CC)S(=O)(=O)c1ccc2c(c1)N(CC(=O)N1CCN(c3cccc(C(F)(F)F)c3)CC1)C(=O)CO2 | . | -4% | -20 | 21µM* | ? | .
CC(=O)N1CC=C2C(C#N)=C(N)C(C#N)(C#N)C(CCc3ccccc3)C2C1 (configuration not stated) | -12 | -4% | -4 | ? | ? | 50
CCOC(=O)C1=C(C)OC(N)=C(C#N)C1c1cc2cc(C)ccc2nc1N1CCCCC1 (configuration not stated) | -4 | 28µM* | 0 | ? | ? | 0
CCN(CC(=O)NCc1cccs1)C(=O)c1ccc(S(=O)(=O)Nc2ccccc2F)cc1 | 8 | 0% | 5 | -12% | 7% | -3
Cn1c(-c2ccc3c(c2)OCO3)cc(=O)c2ccccc21 | -12 | 4% | -24 | -11% | -23% | -6
O=C(Nc1cccc(-c2cscn2)c1)C1CCN(Cc2ccc(CO)o2)CC1 | 3 | 1% | 0 | ? | -10% | 0
CCn1cc(C(=O)NCCCN2CCCC2)c(=O)c2cc(S(=O)(=O)N3CCc4ccccc4C3)ccc21 | 25 | 1% | 2 | ? | ? | -29
CCc1cccc(NC(=O)COC(=O)CSc2ccc(C)cc2)c1 | -4 | 1% | 2 | -29% | -14% | 10
COCCOC(=O)c1[nH]c2c(c1C)C(=O)CC(c1cc(OC)c(OC)c(OC)c1)C2 (configuration not stated) | 19 | . | 9 | 2.9µM* | 3.7µM* | -21
Clc1ccc(/C=C/c2ccnc3ccccc23)cc1 | . | 4% | . | 8.9µM* | 10µM* | .
COc1cc(C(=S)N2CCN(c3ccccc3Cl)CC2)cc(O)c1O | -12 | 1% | 2 | 23µM* | ? | 8
O=C(/C(=N/O)c1ccccc1)c1ccccc1 | -2 | 0% | -1 | 0% | -4% | -5
CCOC(=O)/C=C/C(=O)Nc1ccc(Oc2ccccc2)cc1 | -24 | -1% | -14 | ? | ? | -73*
Cc1ccc(NC(=O)COC(=O)C2CC3C=CC2C3)cc1S(=O)(=O)N1CCCCC1 (configuration not stated) | 1 | 2% | 47* | ? | ? | ?
CC(C)CN1CCc2nc(N3CCN(c4ncccn4)CC3)ncc2C1 | . | -4% | 6 | -25% | ? | .
CCOCCCN(C(=O)Cn1nnc(-c2ccc(C)o2)n1)C(C(=O)NC1CCCC1)c1ccco1 (configuration not stated) | 1 | . | 2 | -8% | 4% | -13
COc1ccc2nc(NC(=O)C3CSC4(C)CCC(=O)N34)sc2c1 (configuration not stated) | 4 | -3% | 10 | ? | -4% | ?
CCOC(=O)c1oc2cc(O)cc(O)c2c(=O)c1OCc1ccccc1 | 15 | 0% | 1 | 16µM* | 18µM* | 34
C=C(C)COc1ccc(-c2[nH]ncc2-c2ccccc2OC)c(O)c1 | -63* | -9% | -3 | 26µM* | 26µM* | -60*
